# Bioassay records deposited in PubChem by several laboratories.
# In the library only some 5.4% were active in any assay of this set; here they are far more common.
# GASC-1 inh – human JMJD2C demethylase inhibition | Q9H3R0 | 330,000 tested, 0.069% active | AID 2099 | inhibition, % at 2.35 µM | GST-JMJD2C(1-420) H3K9me3 demethylation, DELFIA europium;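 active means more than half of a compound's replicate wells show inhibition beyond 50%, single wells judged on their own value; inconclusive means some, but no more than half, of replicates pass 50% inhibition; inactive means no replicate passes 50% inhibition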;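 further: signal counts dimethyl H3K9 product captured on neutravidin plate; 0% = median of DMSO wells and 100% = 0.3 times that DMSO median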
# Target sequence (Q9H3R0 1-420 limits assumed): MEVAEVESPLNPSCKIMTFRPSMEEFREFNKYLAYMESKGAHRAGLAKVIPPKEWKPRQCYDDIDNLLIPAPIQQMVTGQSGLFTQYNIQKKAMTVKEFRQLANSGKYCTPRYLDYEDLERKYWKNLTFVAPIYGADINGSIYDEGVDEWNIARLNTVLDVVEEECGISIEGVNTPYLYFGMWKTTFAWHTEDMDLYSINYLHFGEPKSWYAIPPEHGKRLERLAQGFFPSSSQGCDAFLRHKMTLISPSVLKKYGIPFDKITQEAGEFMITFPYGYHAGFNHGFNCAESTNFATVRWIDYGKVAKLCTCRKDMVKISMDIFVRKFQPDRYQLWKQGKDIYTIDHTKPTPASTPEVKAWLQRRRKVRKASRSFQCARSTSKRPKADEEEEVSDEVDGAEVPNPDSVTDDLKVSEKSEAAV
# SMARCA2 activ – increases SMARCA2 function in MMTV reporter cells. MG213 cells, MMTV-luciferase reporter, dexamethasone, overnight. activation, % at 9.1 µM. 370,000 tested, 1% active. AID 652017; in the data active means activation above about 7.8%;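 further: 0% = vehicle wells and 100% = reference activator wells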
# ALR inh – inhibitors of human sulfhydryl oxidase ALR; 290,000 tested, 3.8% active; inhibition, % (no concentration beside the values); purified ALR, DTT oxidation, H2O2 HRP-luminol luminescence; AID 485317; P55789;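 active means mean replicate inhibition above about 79%, with every replicate also reaching it, limit read from the data; inconclusive means only one of the two criteria met; inactive means mean below limit and not every replicate reaching it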
# Target sequence (P55789 whole entry, looked up): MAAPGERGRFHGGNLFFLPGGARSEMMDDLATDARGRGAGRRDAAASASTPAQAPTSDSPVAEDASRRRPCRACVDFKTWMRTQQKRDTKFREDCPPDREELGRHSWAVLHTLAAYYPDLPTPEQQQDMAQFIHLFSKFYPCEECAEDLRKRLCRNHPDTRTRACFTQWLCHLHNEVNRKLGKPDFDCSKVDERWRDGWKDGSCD
# MIN6 prolif – induces beta-cell replication in MIN6 cells; MIN6 cells proliferation, ATPlite luminescence, 48 h; cells starved in 0.2% serum; 100% = growth in 10% serum; proliferation, % at 10 µM; 330,000 tested, 0.29% active; AID 2380;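 active means compounds whose signal lies at least 3.5 SD above the mean of all wells on their plate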;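 further: 0% = DMSO-treated cells in low-serum medium and 100% = 10% serum control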
# Exocytosis inh – lytic granule exocytosis inhibition; TALL-104 LAMP-1 surface exposure, flow cytometry; cells stimulated with thapsigargin and PMA; inhibition, % at 10 µM; 360,000 tested, 0.66% active; AID 651702;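 active means inhibition above about 55%, limit read from the data; inconclusive means no clear call, values can overlap the other calls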
# PfM18AAP inh – blocks P. falciparum M18 aspartyl aminopeptidase; inhibition, % at 7.35 µM; AID 1822; 290,000 tested, 1.2% active; recombinant PfM18AAP, H-Glu-NHMec fluorogenic cleavage;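 active means inhibition above the campaign mean inhibition over all tested compounds plus 3 SD, cut at about 28% in these data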;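 further: 0% = plate median of test compound wells and 100% = 2 mM ZnCl2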
# An asterisk follows results filed as active; ? = inconclusive; / = no result given.
SMILES,GASC-1 inh,SMARCA2 activ,ALR inh,MIN6 prolif,Exocytosis inh,PfM18AAP inh
O=C(CSC1=NCCS1)Nc1cccc2ccccc12,-3,0,98*,-6,-2,5
CCN(CC)c1ccc(NC(=O)c2nc3nc(C)cc(C(F)F)n3n2)cc1,-23,-4,99*,-3,1,9
COc1ccc(C(C)NC(=O)c2ccc(Cl)cc2)cc1OC (configuration not stated),-7,4,-6,0,-1,-2
CC(=O)Nc1nc(-c2cccs2)cs1,29,-1,-4,2,0,-3
COC(=O)c1ccc(CSc2nc(C(F)(F)F)c3c(c2C#N)CCC3)o1,19,1,98*,-3,3,2
Fc1ccc(-c2nc(-c3cccs3)no2)cc1,-4,-2,0,1,-7,-4
CCOC(=O)C1=C(C)c2ccccc2OC1(CC)C(=O)OCC (configuration not stated),/,-1,/,/,-1,/
N#C/C(=C\c1cc2c(cc1Br)OCO2)C(=O)NCC1CCCO1 (configuration not stated),6,0,98*,-3,30,-3
Fc1cccc(Cc2c(C3CCCCC3)nc3c4ccccc4ccn23)c1,/,3,/,/,3,/
CS/C(=C\[N+](=O)[O-])Nc1ccccc1,1,1,80*,3,-3,4
Cn1c(SC2CCCC2)nnc1-c1ccco1,/,0,/,/,/,/
CCCN(CCC)C(=S)NC(=O)c1ccc(-c2ccccc2)cc1,6,2,99*,-5,-1,1
CN1C(=O)c2cc(NC(=O)Nc3ccccc3)ccc2OC[C@H]2O[C@@H](CC(=O)N[C@H]3CCN(Cc4ccccc4)C3)CC[C@@H]21,/,2,/,/,/,/
S=c1[nH]ncn1/N=C/c1ccc(Br)cc1,4,0,98*,-1,1,17
COc1ccc(C)cc1NC(=O)C1CCN(S(=O)(=O)c2cccc3cccnc23)CC1,4,0,/,-4,4,-2
O=C1CS/C(=N/N=C\c2ccn[nH]2)N1,-14,-1,82*,-2,-2,20
N#Cc1ccccc1NC(=O)CSC1=Nc2ccccc2C2CC=NN12 (configuration not stated),37,3,-9,-2,-3,5
Cc1ccc(-c2nnc(Nc3cccc(O)c3)c3ccccc23)cc1S(=O)(=O)NCCO,15,-1,64,-3,10,-3
CC1CCC2(CCC(=O)N2CCCOC(=O)Nc2cccc(C(F)(F)F)c2)CC1 (configuration not stated),/,-4,/,/,/,/
O=C(Nc1cc(-c2ccccc2)[nH]n1)c1ccccc1,4,-1,11,-3,10,-15
O=[N+]([O-])c1cc(S(=O)(=O)Nc2ccccc2)ccc1N1CCN(c2ccc(O)cc2)CC1,3,-1,/,-5,-2,30*
C=CCOc1ccc(/C=C2\SC(=Nc3cccnc3)NC2=O)cc1,7,3,-13,0,-3,5
COc1ccc(N2CCN(C(=O)CCN3C(=S)NC(C)(C)CC3C)CC2)cc1 (configuration not stated),3,1,88*,1,1,0
CCN(CC)c1ccc(NC(=O)CSc2nnc3nc(C)cc(C)n23)cc1,-1,-2,99*,-1,-5,9
CCN(CC)CCNC(=O)CS(=O)Cc1nc(-c2ccccc2Cl)oc1C (configuration not stated),-25,1,99*,-1,4,-4
SMILES,GASC-1 inh,SMARCA2 activ,ALR inh,MIN6 prolif,Exocytosis inh,PfM18AAP inh
O=C(NCCN1CCN(c2ccccc2)CC1)C1CCCN(S(=O)(=O)c2cnc[nH]2)C1 (configuration not stated),6,/,97*,4,6,0
CCN(CC)c1ccc(NC(=O)CSC(=O)c2ccccc2)cc1,-6,-1,99*,-6,-2,/
CC1CCCC(C)N1C(=O)CSc1nc2ccccc2s1 (configuration not stated),5,1,98*,-3,3,0
COc1cccc(C(=O)n2ccc3ccc(-c4ccc5ccn(Cc6ccc(C#N)cc6)c5c4)cc32)c1,/,-2,/,/,/,/
C=CCn1c(-c2cccc([N+](=O)[O-])c2)n[nH]c1=S,0,-1,96*,-4,-2,24
COc1cccc(CNc2ccc(F)c([N+](=O)[O-])c2)c1O,3,-5,98*,-3,15,7
Cc1ccc(-c2ccc(/C=N/NC(N)=S)o2)cc1,1,6,-6,-4,103*,-3
CCN(CC)c1ccc(NC(=O)COC(=O)CSc2ccc(Br)cc2C)cc1,1,-2,99*,-2,3,0
Cc1[nH]nc2c1C(c1ccccc1)N(c1ccccc1)C2=O (configuration not stated),/,3,/,/,/,/
CC(=O)CC[C@@H]1CC[C@]2(CCCN(C(=O)C3CCCC3)C2)O1,/,-3,/,/,/,/
Cc1cc2cc(CNS(=O)(=O)c3ccccc3)ccc2n1C,9,2,96*,-4,5,-5
COC(=O)[C@H](C)NC(=O)C(Cc1ccc2c(c1)OCO2)NC(C)=O (some centres not stated),/,2,/,/,/,/
COC(=O)C1CN(Cc2ccccc2)CCS(=O)(=O)N1Cc1ccc(F)cc1 (configuration not stated),/,0,/,/,/,/
CCN(CC)C(=S)SCC(=O)c1ccccc1,-5,5,29,5,-2,0
Cc1ccc(NC(=O)C(C)SCc2nc3sc(C)c(C)c3c(=O)[nH]2)nc1 (configuration not stated),-2,-2,99*,2,3,/
COC(=O)CSc1nc2ccc(C)cc2[nH]1,17,3,1,0,-2,5
CC(COc1cccc(OC(F)(F)F)c1)CN1CCC(C(O)(c2ccccc2)c2ccccc2)CC1 (configuration not stated),/,-3,/,/,/,/
Cc1cc(NS(=O)(=O)c2ccc(NC(=O)CSc3nnc(-c4ccccn4)n3Cc3ccco3)cc2)nc(C)n1,/,-5,/,/,/,/
CCOC(=O)c1ccc(NC(=O)CSC(=S)N2CCOCC2)cc1,-7,1,100*,-1,1,2
COc1cc(/C=C/C(=O)OCC(=O)NCc2ccccc2OC)ccc1O,-34,0,84*,4,-2,/
Cc1ccc(CNc2ccc(CNc3ncn[nH]3)cc2)cc1,1,3,-21,3,2,27
Brc1ccc2ncnc(NCc3ccco3)c2c1,-7,-4,4,-2,-2,1
Oc1c(Br)cc(Br)cc1CNc1ccc(F)cc1,0,-4,98*,-2,3,11
C[C@H]1[C@H](c2ccccc2)Oc2cccc(NCCc3ccccc3)c2S(=O)(=O)N1Cc1cccc(Cl)c1,/,-1,/,/,/,/
N#CCCN(Cc1ccccc1)C(C(=O)NC1CCCCC1)c1cc2ccccc2o1 (configuration not stated),/,-3,/,/,0,/
COCCCn1c(CCC(=O)O)ccc1-c1cccs1,8,1,98*,-2,-4,-1
CC1S/C(=N/N=C/c2ccco2)N(Cc2ccc(F)cc2)C1=O (configuration not stated),5,1,-5,-1,-4,3
COc1ccc(-c2nc(CSCC(=O)NCc3ccc4c(c3)OCO4)c(C)o2)cc1OC,4,4,99*,10,0,0
Fc1cccc(F)c1Cn1ccc2ccc(-c3ccc4ccn(Cc5c(F)cccc5F)c4c3)cc21,/,1,/,/,/,/
